Growth inhibition data for 40 compounds are collected here from PubChem BioAssay.

Calls of active or inactive are those of the source. No rule for the calls is given here.

This assay in a line: inhibition of 3D7 malaria parasite growth – strain 3D7 (AID 2306).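 Also: 0% = DMSO wells and 100% = chloroquine plus artemisinin control wells.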 Conditions: P. falciparum 3D7 erythrocytic growth, LDH absorbance, 72 h; at 2 µM; stronger effect = higher value.
With `COc1ccc2nccc([C@@H](O)CN3CCC(NCc4cc5cc(C)ccc5s4)CC3)c2c1`, the growth inhibition was 92% (active).
Under `COc1ccccc1N1CCN(C(C(=O)NCc2ccc(C)cc2)c2ccc(C)cc2)CC1` (stereo not given) stands 92% (active); under `CNCCNCc1cccc(-c2ccc(-c3nc4ccccc4[nH]3)s2)c1`, 99% (active); under `COc1ccccc1C1CCN(CCCCNC(=O)c2ccc(NC(=O)c3ccc(Cl)cc3)cc2)CC1`, 95% (active).
`CN(C)CC(O)C(c1ccccc1)c1cccc(Br)c1` (stereo not given): the growth inhibition was 98% (active).
Under `CC(C)N1CCN(C(CN2CCN(CCCOc3ccc(-c4ccccc4)cc3)CC2)c2ccc(F)cc2)CC1` (stereo not given) stands 100% (active); under `CN1CCN(Cc2nc(-c3ccc4c(Nc5ccc(Oc6ccccc6)cc5)ccnc4c3)cs2)CC1`, 100% (active).
Under `CCN(CC)CC#Cc1ccc2[nH]c(C)c(Cl)c(=O)c2c1` stands 96% (active).
Under `O=S(=O)(NC1CCCCN(Cc2ccccc2O)C1)c1ccc(C(F)(F)F)cc1` (stereo not given) stands 84% (active); under `NC1=NC2(CCCCC2)N(OCCCOc2cccc3ccccc23)C(N)=N1`, 95% (active).
Take `Cc1cc(C(F)(F)F)nn1-c1ccc(NC(=O)c2ccco2)cc1`: the growth inhibition was 94% (active).
Under `NS(=O)(=O)NCCCN1CCN(c2ccccc2)CC1` stands 90% (active); under `CC(C)(C)c1ccc(-c2cc3c(ccc4nc(N)nc(N)c43)[nH]2)cc1`, 101% (active).
Under `COc1ccccc1CCNc1nc(C)cc(NCCC(=O)NCCOc2ccccc2)n1` stands 85% (active).
Under `CCOc1cc(C)ccc1N(C1CCN(CCCCNC(=O)c2ccc(-c3ccc(C(F)(F)F)cc3)cc2)CC1)S(=O)(=O)c1ccccc1` stands 88% (active).
In the case of `Cc1ccc(NC(=O)N2CCCN(CCCCCNC(=O)/C=C/c3ccc(Cl)c(Cl)c3)CC2)cc1C`, the growth inhibition was 101% (active).
Under `NCc1cccc(-c2ccccc2CNC2CCN(Cc3ccccc3)CC2)c1` stands 94% (active); under `CCc1cc(=O)[nH]c(-n2nc(C)cc2NC(=O)CC(c2ccccc2)c2ccccc2)n1`, 92% (active).
Under `COc1ccc2nccc([C@@H](O)CN3CCC(NC(=O)Cc4cc5ccccc5s4)CC3)c2c1` stands 92% (active).
Under `COc1ccc(C)cc1NC(=O)CSc1nc2cccnc2n1C1CCCCC1` stands 89% (active); under `CC(CN(C)C)C(=O)Nc1cccc(-c2cccc(-c3nc4ccccc4[nH]3)c2)c1` (stereo not given), 94% (active).
In the case of `CN(C)c1ccc(Br)c(Br)c1`, the growth inhibition is 86% (active).
Under `CCCCCN1CCC(CNS(=O)(=O)c2ccc(C(=O)Nc3cccc(C(F)(F)F)c3)cc2)CC1` stands 98% (active).
With `CN(C)CCN(C)Cc1ccc(-c2ccc(NS(=O)(=O)c3cccc4cccnc34)cc2)cc1`, the growth inhibition is 93% (active).
Under `O=C(NCC1CCC(C(=O)O)CC1)c1ccc(/C=C/C(=O)N2CCc3ccccc3C2c2ccc3c(c2)OCO3)cc1` (stereo not given) stands 91% (active); under `O=C(Nc1ccc([N+](=O)[O-])cc1)Nc1cc(C(F)(F)F)ccc1F`, 89% (active); under `CN1CCN(c2ccnc3ccc(NC(=O)Nc4ccc(Br)cc4)cc23)CC1`, 101% (active).
Under `COc1ccc(Nc2nccc(NCCNC(=O)Nc3cc(C)ccc3C)n2)cc1` stands 85% (active).
Under `CCOc1cc(NC(=O)Nc2ccnc3ccccc23)cc(OC)c1` stands 98% (active); under `NC(N)=NC(=O)Nc1cc(Cl)c(Cl)c(Cl)c1`, 101% (active); under `CC(C)(C)c1ccc(OCCCON2C(N)=NC(N)=NC2(C)C)cc1`, 93% (active).
Regarding `COc1cc(OC)cc(-c2nn(-c3ccc([N+](=O)[O-])cc3Cl)c(=S)n2CC2CCCO2)c1` (stereo not given), the growth inhibition was 98% (active).
Regarding `CN1CCN(c2ccnc3ccc(NC(=O)Cc4ccc5ccccc5c4)cc23)CC1`, the growth inhibition was 100% (active).
Turning to `O=C(Nc1ccccc1)N(Cc1ccc(-c2ccc(CNC3CCCC3)cc2)cc1)C1CCN(Cc2ccccc2)CC1`, the growth inhibition was 100% (active).
Under `CCCCN(CCCC)CCCCNc1c2ccc(Cl)cc2nc2ccc(OC)cc12` stands 101% (active).
Take `CC(C)(CNC(=O)/C=C/c1ccc(Cl)c(Cl)c1)CNc1cc(=O)c2ccccc2[nH]1`: the growth inhibition is 96% (active).
Consider `CC(C)CNCc1ccc(-c2ccc(CNC3CCN(Cc4ccccc4)CC3)cc2)cc1`, for which the growth inhibition is 100% (active).
Under `CCN(CC)CCNc1ccnc2[nH]c3ccc(C)cc3c12` stands 102% (active); under `CN1CCN(c2ccnc3ccc(NC(=O)Nc4cccc(C#N)c4)cc23)CC1`, 99% (active); under `CC(O)C1CCCCN1C(=O)c1cccc(-c2cccc(-c3nc4ccc(C(F)(F)F)cc4[nH]3)c2)c1` (stereo not given), 100% (active).
